Results from the supplement of paper PMC12494721.
Where a name gives a salt, the structure may show the parent alone.

Columns and labels:
Details in all cases: incubation time: 27 h, anaerobic, 37 °C;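 for the amine columns active = adjusted P below 0.05 in both replicates with a change the same way and a mean fold change under 0.8 or over 1.25; inactive = the rest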
[1] = system: Clostridium sporogenes DSM 1664; assay: growth (OD595) fold change vs plate DMSO controls (fold change (ratio)); higher = more growth
Method in brief: (§1)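 The reported measure is growth: the fold change against the median of DMSO controls on the plate. Absorbance at 595 nm from anaerobic 96-well mGAM cultures grown for 27 h at 37 °C was blank-subtracted, corrected for background with 20 µM compound solutions in water, and converted to OD with a calibration factor of 5. Fold changes above 1.5 appear as NA, and values are the mean of 2 biological replicates.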

[2] = system: Escherichia coli IAI1; assay: as above
Method in brief: as §1

[3] = system: Klebsiella aerogenes DSM 30053; assay: as above
Method in brief: as §1

[4] = system: Ruminococcus gnavus DSM 108212; assay: as above
Method in brief: as §1

[5] = system: Klebsiella aerogenes DSM 30053; assay: fold change of Histamine concentration vs plate DMSO controls (fold change (ratio)); higher = more amine produced, active = hit call of the paper (significant change in both replicates, either direction)
Method in brief: (§2)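 Using LC–triple-quadrupole MS with dynamic MRM, amines were quantified against external calibration curves and corrected for drift within each batch. Samples were whole anaerobic mGAM cultures of four gut strains, grown 27 h at 37 °C from OD 0.1 before 1:1 dilution, extracted with cold acetonitrile/methanol containing 0.1% formic acid and centrifuged. Compounds were present at 20 µM final (sweeteners at 50 µM final). The numbers are fold changes versus plate DMSO controls, each the mean of 2 biological replicates.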

[6] = system: Clostridium sporogenes DSM 1664; assay: fold change of Tryptamine concentration vs plate DMSO controls (fold change (ratio)); higher = more amine produced, active = hit call of the paper (significant change in both replicates, either direction)
Method in brief: as §2

[7] = system: Ruminococcus gnavus DSM 108212; assay: as above
Method in brief: as §2

[8] = system: Escherichia coli IAI1; assay: fold change of Putrescine concentration vs plate DMSO controls (fold change (ratio)); higher = more amine produced, active = hit call of the paper (significant change in both replicates, either direction)
Method in brief: as §2

[9] = system: Klebsiella aerogenes DSM 30053; assay: as above
Method in brief: as §2

[10] = system: Escherichia coli IAI1; assay: fold change of Cadaverine concentration vs plate DMSO controls (fold change (ratio)); higher = more amine produced, active = hit call of the paper (significant change in both replicates, either direction)
Method in brief: as §2

[11] = system: Klebsiella aerogenes DSM 30053; assay: as above
Method in brief: as §2

[12] = system: Ruminococcus gnavus DSM 108212; assay: fold change of 2-Phenylethylamine concentration vs plate DMSO controls (fold change (ratio)); higher = more amine produced, active = hit call of the paper (significant change in both replicates, either direction)
Method in brief: as §2

Structure (SMILES) | growth [1] | growth [2] | growth [3] | growth [4] | fold change of Histamine concentration [5] | fold change of Tryptamine concentration [6] | fold change of Tryptamine concentration [7] | fold change of Putrescine concentration [8] | fold change of Putrescine concentration [9] | fold change of Cadaverine concentration [10] | fold change of Cadaverine concentration [11] | fold change of 2-Phenylethylamine concentration [12]
OC(CNCC(O)C1CCc2cc(F)ccc2O1)C1CCc2cc(F)ccc2O1 (stereo not given) [Nebivolol hydrochloride] (20 µM) | 1.15 | 0.992 | 0.992 | 0.785 | 1.03 (inactive) | 0.94 (inactive) | 0.882 (inactive) | 1.03 (inactive) | 1.01 (inactive) | 0.955 (inactive) | 0.998 (inactive) | 0.879 (inactive)
CN(C)C(=O)COC(=O)Cc1ccc(OC(=O)c2ccc(NC(=N)N)cc2)cc1 [Camostat mesylate] (20 µM) | 1.07 | 1.01 | 1.04 | 0.958 | 0.897 (inactive) | 1.01 (inactive) | 0.982 (inactive) | 1.02 (inactive) | 1.02 (inactive) | 1.02 (inactive) | 1.02 (inactive) | 0.999 (inactive)
CC(C)C(=O)c1c(C(C)C)nn2ccccc12 [Ibudilast] (20 µM) | 0.946 | 0.973 | 1.02 | 0.991 | 1.02 (inactive) | 0.996 (inactive) | 1.08 (inactive) | 1.26 (inactive) | 0.984 (inactive) | 0.987 (inactive) | 0.997 (inactive) | 1.09 (inactive)
c1ccc2cc3ccccc3cc2c1 [Anthracene] (20 µM) | 1.03 | 1.04 | 0.993 | 0.985 | 1.03 (inactive) | 1.03 (inactive) | 1.02 (inactive) | 1.01 (inactive) | 0.986 (inactive) | 0.976 (inactive) | 1.02 (inactive) | 0.963 (inactive)
C#C[C@]1(OC(C)=O)CC[C@H]2[C@@H]3CCC4=C[C@@H](OC(C)=O)CC[C@@H]4[C@H]3CC[C@@]21C [Ethynodiol diacetate] (20 µM) | 0.766 | 0.814 | 1.02 | 1.14 | 0.897 (inactive) | 0.966 (inactive) | 1.01 (inactive) | 0.894 (inactive) | 1 (inactive) | 1.09 (inactive) | 1.02 (inactive) | 1.02 (inactive)
N=C(N)NC(=N)NCCc1ccccc1 [Phenformin hydrochloride] (20 µM) | 0.958 | 1.01 | 1.07 | 0.756 | 1 (inactive) | 1.03 (inactive) | 1.03 (inactive) | 0.964 (inactive) | 1 (inactive) | 1.07 (inactive) | 1.01 (inactive) | 1.05 (inactive)
CCCCCCCN(CC)CCCC(O)c1ccc(NS(C)(=O)=O)cc1 (stereo not given) [Ibutilide fumarate] (20 µM) | 1.13 | 1.12 | 1.09 | 1.08 | 0.925 (inactive) | 0.904 (inactive) | 0.952 (inactive) | 1.03 (inactive) | 0.989 (inactive) | 1.02 (inactive) | 1.01 (inactive) | 0.903 (inactive)
CCOc1ccc2nc(S(N)(=O)=O)sc2c1 [Ethoxzolamide] (20 µM) | 0.955 | 0.957 | 0.989 | 0.925 | 1.04 (inactive) | 0.934 (inactive) | 0.994 (inactive) | 1.27 (inactive) | 0.997 (inactive) | 0.981 (inactive) | 0.989 (inactive) | 1 (inactive)
CNC[C@H](O)[C@@H](O)[C@H](O)[C@H](O)CO [Meglumine] (20 µM) | 0.956 | 1.07 | 1.05 | 0.994 | 0.883 (inactive) | 1.04 (inactive) | 1.02 (inactive) | 1.25 (inactive) | 0.979 (inactive) | 0.99 (inactive) | 1.06 (inactive) | 0.998 (inactive)
O=C(O)COCCN1CCN(C(c2ccccc2)c2ccc(Cl)cc2)CC1 (stereo not given) [Cetirizine dihydrochloride] (20 µM) | 1.02 | 1.07 | 1.04 | 0.959 | 0.94 (inactive) | 1.03 (inactive) | 1.01 (inactive) | 1.06 (inactive) | 0.997 (inactive) | 0.957 (inactive) | 1 (inactive) | 1.03 (inactive)
CC(=O)O[C@]1(C(C)=O)CC[C@H]2[C@@H]3C=C(C)C4=CC(=O)CC[C@@H]4[C@H]3CC[C@@]21C [Nomegestrol acetate] (20 µM) | 1.01 | 1.05 | 1.05 | 1.25 | 0.943 (inactive) | 1.01 (inactive) | 1.03 (inactive) | 1.03 (inactive) | 1 (inactive) | 0.946 (inactive) | 1.03 (inactive) | 1.02 (inactive)
CC(NN)c1ccccc1 (stereo not given) [Mebanazine] (20 µM) | 1.11 | 1 | 0.988 | 0.887 | 1.04 (inactive) | 1.04 (inactive) | 0.985 (inactive) | 0.997 (inactive) | 1.03 (inactive) | 0.986 (inactive) | 0.998 (inactive) | 0.916 (inactive)
O=C(NCCO[N+](=O)[O-])c1cccnc1 [Nicorandil] (20 µM) | 1.03 | 0.985 | 0.928 | 1.35 | 1.06 (inactive) | 1.04 (inactive) | 1.03 (inactive) | 1.05 (inactive) | 1.03 (inactive) | 0.981 (inactive) | 1 (inactive) | 1 (inactive)
O=C(NCCCN1CCOCC1)c1ccc(Cl)cc1 [Eprobemide] (20 µM) | 1.11 | 1.1 | 1.07 | 1.04 | 0.982 (inactive) | 1.02 (inactive) | 1.06 (inactive) | 0.929 (inactive) | 0.934 (inactive) | 0.942 (inactive) | 1.05 (inactive) | 1.12 (inactive)
CC(C)(C)C(=O)OCOC(=O)[C@@H]1N2C(=O)[C@@H](/N=C/N3CCCCCC3)[C@H]2SC1(C)C [Pivmecillinam hydrochloride] (20 µM) | 0.954 | 1.01 | 0.909 | 1.2 | 0.597 (active) | 1.01 (inactive) | 1.03 (inactive) | 1.02 (inactive) | 0.954 (inactive) | 1.46 (active) | 1.01 (inactive) | 1.03 (inactive)
CCCC1O[C@@H]2C[C@H]3[C@@H]4CCC5=CC(=O)C=C[C@]5(C)[C@H]4[C@@H](O)C[C@]3(C)[C@]2(C(=O)CO)O1 (stereo not given in full) [Budesonide] (20 µM) | 1.13 | 0.993 | 0.997 | 1.08 | 1.06 (inactive) | 0.934 (inactive) | 0.998 (inactive) | 1.02 (inactive) | 1.01 (inactive) | 1.02 (inactive) | 0.994 (inactive) | 0.984 (inactive)
Cn1c(=O)c2[nH]cnc2n(C)c1=O [Aminophylline] (20 µM) | 0.81 | 0.991 | 0.955 | 0.972 | 0.965 (inactive) | 1.06 (inactive) | 0.972 (inactive) | 1.17 (inactive) | 1.02 (inactive) | 1.01 (inactive) | 1 (inactive) | 0.939 (inactive)
CCN[C@H]1CN(CCCOC)S(=O)(=O)c2sc(S(N)(=O)=O)cc21 [Brinzolamide] (20 µM) | 1.17 | 1.04 | 1 | 1.04 | 1 (inactive) | 1.02 (inactive) | 0.944 (inactive) | 1.05 (inactive) | 0.989 (inactive) | 1.01 (inactive) | 1 (inactive) | 0.899 (inactive)
CC(=O)Oc1cc(C(F)(F)F)ccc1C(=O)O [Triflusal] (20 µM) | 1.01 | 0.971 | 0.952 | 0.878 | 1 (inactive) | 1.03 (inactive) | 1.01 (inactive) | 1.04 (inactive) | 0.97 (inactive) | 0.988 (inactive) | 0.992 (inactive) | 1.02 (inactive)
CN(C)CC/C=C1/c2ccccc2Sc2ccc(Cl)cc21 [Chlorprothixene hydrochloride] (20 µM) | 1.03 | 0.991 | 1.01 | 0.904 | 0.956 (inactive) | 0.997 (inactive) | 0.87 (inactive) | 0.959 (inactive) | 0.996 (inactive) | 1.03 (inactive) | 1.02 (inactive) | 0.942 (inactive)
Cc1ccc(S(=O)(=O)NCl)cc1 [Chloramine-T hydrate] (20 µM) | 0.97 | 0.978 | 1.11 | 1.07 | 0.912 (inactive) | 0.931 (inactive) | 0.992 (inactive) | 1.01 (inactive) | 1.03 (inactive) | 1.01 (inactive) | 1.02 (inactive) | 0.935 (inactive)
O=C(Oc1ccccc1)c1ccccc1O [Phenyl salicylate] (20 µM) | 1.08 | 0.961 | 0.971 | 1.04 | 1.09 (inactive) | 1.12 (inactive) | 1.08 (inactive) | 1.03 (inactive) | 0.942 (inactive) | 0.916 (inactive) | 1 (inactive) | 1.13 (inactive)
CCCCc1ncc(/C=C(\Cc2cccs2)C(=O)O)n1Cc1ccc(C(=O)O)cc1 [Eprosartan mesylate] (20 µM) | 1.06 | 1.06 | 1.16 | 0.916 | 0.882 (inactive) | 1.08 (inactive) | 0.998 (inactive) | 0.975 (inactive) | 1 (inactive) | 0.963 (inactive) | 1.03 (inactive) | 1.02 (inactive)
C[C@@](Cc1ccc(O)c(O)c1)(NN)C(=O)O [Carbidopa] (20 µM) | 0.93 | 0.989 | 1.03 | 0.905 | 0.98 (inactive) | 1.04 (inactive) | 1 (inactive) | 1.05 (inactive) | 1.01 (inactive) | 0.994 (inactive) | 1 (inactive) | 0.963 (inactive)
NC[C@H]1O[C@H](O[C@H]2[C@H](O)[C@@H](O[C@H]3O[C@H](CO)[C@@H](O)[C@H](N)[C@H]3O)[C@H](N)C[C@@H]2N)[C@H](N)C[C@@H]1O [Tobramycin] (20 µM) | 1.09 | 0.95 | 0.772 | 0.73 | 0.65 (active) | 1.13 (inactive) | 0.946 (inactive) | 0.911 (inactive) | 0.922 (inactive) | 0.889 (inactive) | 0.978 (inactive) | 0.941 (inactive)
